Screen size: about 3,300 compounds; about 280 (8.5%) were called active.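 How the source made its calls: active means mean growth inhibition over the two runs of 50% or more; inactive means mean growth inhibition under 50%.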 Shown is part of a subset that was picked to be rich in actives.
assay: A549 NSCLC cell proliferation inhibitors – ATP luminescence, human non-small cell lung line, primary screen (AID 371); settings: at 10 µM, active compounds read high;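 further: compound exposure lasted 72 h before the ATP read; 0% = untreated cell signal and 100% = no luminescence left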

SMILES | growth inhibition
Cc1cc(=O)oc2cc(OCCSCCN3CCOCC3)ccc12 | 8.74% (inactive)
CCc1nc(N)nc(N)c1-c1ccc(Cl)cc1 | 79.6% (active)
CC1=C(C(=O)Nc2ccccc2)C(c2ccncc2)C(C#N)=C(SCC(=O)NC(C)C)N1 (configuration not stated) | 6.59% (inactive)
C=CCOc1nc2c(c(=O)n(C)c(=O)n2C)n1Cc1c(Cl)cccc1Cl | 25.2% (inactive)
CC(C)N=c1cc2n(-c3ccc(Cl)cc3)c3ccccc3nc-2cc1Nc1ccc(Cl)cc1 | 92.5% (active)
COc1cccc(OCCN2CCN(c3ncnc4c3cnn4-c3ccccc3)CC2)c1 | 46.7% (inactive)
Cn1c(OCc2ccc3c(c2)OCO3)nc2c1c(=O)n(Cc1cccc(Cl)c1)c(=O)n2C | -0.73% (inactive)
COc1ccc(C(=O)N2CCCC(c3ccccc3)C2)cc1 (configuration not stated) | 19% (inactive)
COc1ccc(C2C(C#N)=C(C)NC3=C2C(=O)c2ccccc23)cc1 (configuration not stated) | 19.6% (inactive)
CCCCOc1ccccc1C(=O)NCCCC(=O)O | -2.38% (inactive)
COc1cccc(-c2nc(N3CCCCC3C)c3ccccc3n2)c1O (configuration not stated) | 61.7% (active)
COc1cccc(C2=CC(c3ccccc3)n3ncnc3N2)c1 (configuration not stated) | 11.9% (inactive)
Cn1c(=O)oc2cc(C(=O)c3ccccc3)ccc21 | 13.3% (inactive)
CC(C)COc1ccc(C(=O)OCCN2CCOCC2)c(O)c1 | 12.1% (inactive)
CC(C)OC(=O)C(C#N)c1nc2ccccc2nc1N1CCN(Cc2ccc3c(c2)OCO3)CC1 (configuration not stated) | 3.13% (inactive)
CCCCCC(=O)N1CC2(CC)CN(C(=O)CCCCC)CC(CC)(C1)C2=O | 14.3% (inactive)
COc1ccc(-c2nnc3sc(-c4ccccc4OC)nn23)cc1 | 4.96% (inactive)
CSc1nc2[nH]c3c(c2c2ncnn12)CCCC3 | 38.4% (inactive)
Nc1ncnc2nc(SCc3ccccc3)[nH]c12 | 13.6% (inactive)
CCN(CC)CCNc1ncnc2c1[nH]c1ccc(OC)cc12 | 42.2% (inactive)
O=C(NC1(C(F)(F)F)C(=O)Nc2c1c(=O)[nH]c(=O)n2-c1ccccc1)c1cccnc1 (configuration not stated) | 1.94% (inactive)
Cc1cc(=O)oc(C)c1C(=O)NCC(C)C | -13.9% (inactive)
CCCCCCn1c(C(C)O)nc2ccccc21 (configuration not stated) | 15.7% (inactive)
Cc1nnc2n(-c3ccccc3)c(=O)c3c4c(sc3n12)CC(C)CC4 (configuration not stated) | 12.7% (inactive)
CCOC(=O)c1c(NC(=O)CCN2CCOCC2)sc2c1CC(C)(C)OC2 | 5.84% (inactive)
COC(=O)CSc1nc(-c2cccs2)ccc1C#N | 14.7% (inactive)
CC(=O)NC1(C(F)(F)F)C(=O)Nc2c1c(=O)n(C)c(=O)n2C (configuration not stated) | 0.54% (inactive)
